Most compounds without a hit are left out; they make up all but 3.3% or so of the library.
Wnt act: activates Wnt/beta-catenin signaling in a reporter cell assay. AID 743398. actives 1.2% (n = 300,000). activation, % at 9.35 µM. activator, plate reader; in the data active means activation above about 30%, passing the limit was not always enough; inconclusive means no clear call, values can overlap the other calls
esBAF inh: blocks esBAF chromatin remodeling in mouse ES cells | Bmi1-luciferase knock-in reporter, 24 h; 100% = twice the neutral-well signal | reporter increase, % at 12.5 µM | actives 2% (n = 350,000) | AID 602393; in the data active means activation above about 40%; inconclusive means no clear call, values can overlap the other calls;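 further: a rise in the Bmi1 reporter signal indicates esBAF inhibition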
Statin myotox sup: protects C2C12 myotubes from simvastatin toxicity | ATP luminescence, 48 h; scaled: DMSO 0, geranylgeraniol control 100 | rescue of ATP level, % at 7.49 µM | actives 0.78% (n = 330,000) | AID 602340;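 active means mean ATP rescue above about 67%, or every replicate alone reaching that limit, limit read from the data, passing the limit was not always enough; inconclusive means no clear call, values can overlap the other calls; inactive means mean under the limit and some replicate under it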;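 further: myotubes were challenged with 10 µM simvastatin during compound exposure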
GAA850 FXN act: activators of GAA850 frataxin (FXN) promoter. activation, % at 6 µM. actives 0.56% (n = 360,000). HEK293 lucGAA850 FXN promoter luciferase reporter, 24 h; percent of 10 µM SAHA response. AID 540364;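 active means activation above the average of all compounds screened plus 3 SD, cutoff fixed separately per campaign, cut at about 7.5% in these data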
MITF TRPM1 HTS: activators of MITF-driven TRPM1 promoter activity in SK-MEL-5 cells | actives 0.75% (n = 300,000) | activation, % at 12.5 µM | SK-MEL-5 TRPM1-promoter luciferase, 24 h; % of positive control, neutral wells = 0 | AID 588334;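 active means mean activation of at least 80% with every replicate also reaching 80%; inconclusive means mean reaches 80% but some replicate falls short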
Large screens that a line does not name were inactive.

C[C@H](CO)N1C[C@H](C)[C@H](CN(C)Cc2ccccc2F)Oc2cc(C#CC3CC3)ccc2S1(=O)=O	none (no result: Wnt act, GAA850 FXN act, MITF TRPM1 HTS)
COc1ccc([C@@H]2[C@@H]3C(=O)N(C(C)(C)C)C(=O)[C@@H]3[C@]3(Cc4ccccc4)C(=O)N(c4ccc(OC)cc4)C(=O)N23)cc1	none
O=C(c1ccccc1F)N1CC[C@@H]2[C@H](CO)Nc3ccc(Br)cc3[C@@H]21	none (no result: Wnt act, GAA850 FXN act, MITF TRPM1 HTS)
C=CCn1c(=O)c(C(=O)Nc2ccc(C)cc2)c(O)c2ccccc21	esBAF inh 67.3 (no result: MITF TRPM1 HTS)
CN1CCc2c(sc3c2C(=O)NC(c2ccccn2)N3)C1 (stereo not given)	none (no result: Wnt act, MITF TRPM1 HTS)
O=c1c2cnn(-c3ccc(F)cc3)c2ncn1Cc1ccccc1	Statin myotox sup 158.0 (no result: Wnt act)
Cc1cc(NC(=O)CSc2nnc(-c3ccc(O)cc3)o2)no1	none
Nc1ccccc1C(=O)Nc1cccc2ccccc12	esBAF inh 65 (no result: MITF TRPM1 HTS)
COc1cc(C(=O)Nc2cccc(-c3nc4ccccc4o3)c2C)cc(OC)c1OC	Statin myotox sup 97 (no result: Wnt act)
Cc1nc(NC(=S)NC(=O)c2cncc(Br)c2)ccc1Br	Statin myotox sup 102.0
C[C@H](CO)N1C[C@H](C)[C@@H](CN(C)Cc2ccc(C(F)(F)F)cc2)Oc2c(NS(C)(=O)=O)cccc2C1=O	none (no result: Wnt act, GAA850 FXN act, MITF TRPM1 HTS)
c1ccc(Nc2nc(-c3ccccn3)cs2)cc1	Wnt act 39.7
CCCNC(=O)c1cc2c(c(-c3cccc(-c4cccc(OC)c4)c3)n1)[C@H](CCO)N([S@@](=O)C(C)(C)C)C2	none (no result: Wnt act, GAA850 FXN act, MITF TRPM1 HTS)
C[C@H]1CN([C@@H](C)CO)C(=O)c2cccc(NC(=O)Nc3cccc4ccccc34)c2O[C@H]1CN(C)Cc1ccc(-c2ccccc2)cc1	none (no result: Wnt act, Statin myotox sup, GAA850 FXN act, MITF TRPM1 HTS)
O=C(/C=C/c1ccc(S(=O)(=O)N2CCOCC2)cc1)NC(=S)NCCCn1ccnc1	Wnt act 31.9
C[C@@H]1CCCCO[C@@H](CN(C)Cc2ccncc2)[C@H](C)CN([C@@H](C)CO)C(=O)c2cc(NC(=O)CCC(F)(F)F)ccc2O1	none (no result: Wnt act, GAA850 FXN act, MITF TRPM1 HTS)
COc1cc(C(=O)Nc2cccc3ncccc23)cc(OC)c1OC	Statin myotox sup 92 (no result: MITF TRPM1 HTS)
C[C@@H]1CN([C@@H](C)CO)C(=O)c2cc(NC(=O)Nc3ccc(C(F)(F)F)cc3)ccc2O[C@H]1CN(C)C(=O)Nc1ccc2c(c1)OCO2	none (no result: Wnt act, GAA850 FXN act, MITF TRPM1 HTS)
Cc1ccc(NC(=S)NC(=O)C2CCC2)cc1C	esBAF inh 84, MITF TRPM1 HTS 113
O=[N+]([O-])c1ccc(-c2cn(-c3ccccc3)c(=S)[nH]2)cc1	Wnt act 49 (no result: esBAF inh, Statin myotox sup)
O=C(N[C@@H]1CC[C@H](CCNS(=O)(=O)Cc2ccccc2)O[C@H]1CO)c1cnccn1	none (no result: Wnt act, GAA850 FXN act, MITF TRPM1 HTS)
O=C(C[C@@H]1C=C[C@H](NC(=O)c2ccc(F)cc2)[C@@H](CO)O1)NCCc1ccccc1	none (no result: Wnt act, GAA850 FXN act, MITF TRPM1 HTS)
CCCCCc1cc(=O)c2ccccc2o1	esBAF inh 50
Cc1cccc(NS(=O)(=O)c2nnc(NC(=O)c3ccc(Cl)cc3)s2)c1	none
NC(=O)c1ccc(NC(=O)CSc2nnc(-c3ccc4c(c3)OCO4)o2)cc1	none
Cc1ccc2oc(=O)n(CCCOc3ccccc3)c2c1	Wnt act 42 (no result: MITF TRPM1 HTS)
Clc1ccc(-c2nc(Cc3ccccc3Cl)no2)cc1	none (no result: Wnt act)
CCN(C(=O)COC(=O)CCS(=O)(=O)c1ccccc1)c1c(N)n(Cc2ccccc2)c(=O)[nH]c1=O	Wnt act 39 (no result: MITF TRPM1 HTS)
N#C/C(=C/c1ccc(N2CCCCC2)cc1)c1cccc(F)c1	Wnt act 33.4, esBAF inh 66.2
O=C(Nc1ccc(NC(=O)c2cccs2)cc1)c1ccccc1	esBAF inh 48.4
CCOc1ccccc1N1CC(C(=O)NCCC2=CCCCC2)CC1=O (stereo not given)	esBAF inh 46
CC1Cc2ccccc2N1C(=O)CSc1ncc(-c2ccc(F)cc2)n1C (stereo not given)	Wnt act 59
CC(=O)C1=C(O)C(=O)N(c2ccccn2)C1c1ccc(Cl)cc1 (stereo not given)	esBAF inh 47
CC(=O)Nc1nc(COc2ccc3ccccc3c2)cs1	Wnt act 54.8
O=C(C[C@H]1C[C@@H]2c3cc(NS(=O)(=O)c4ccc(F)cc4)ccc3O[C@@H]2[C@@H](CO)O1)NCc1ccc(-c2ccccc2)cc1	none (no result: Wnt act, GAA850 FXN act, MITF TRPM1 HTS)
C[C@H](O)C#Cc1cnc2c(c1)C(=O)N([C@@H](C)CO)C[C@@H](C)[C@@H](CN(C)C(=O)c1ccc(F)cc1)O2	none (no result: Wnt act, GAA850 FXN act, MITF TRPM1 HTS)
COc1ccc(NC(=O)Nc2ccc3c(c2)CC(=O)N([C@@H](C)CO)C[C@@H](C)[C@H](CN(C)Cc2ccncc2)O3)cc1	none (no result: Wnt act, GAA850 FXN act, MITF TRPM1 HTS)
COc1cc(C(=O)OC2CC3CCC2(C)C3(C)C)ccc1OC(C)=O (stereo not given)	esBAF inh 49
O=C1NC(c2ccc(Br)cc2)Nc2sc3c(c21)CCC3 (stereo not given)	none
CCCNC(=O)N[C@H]1CC[C@@H](CCNS(=O)(=O)c2cccc(F)c2)O[C@@H]1CO	none (no result: Wnt act, GAA850 FXN act, MITF TRPM1 HTS)
CO[C@@H]1CN(C)C(=O)c2ccc(NC(=O)c3cccc(F)c3)cc2OC[C@H](C)N(C)C[C@H]1C	none (no result: Wnt act, GAA850 FXN act, MITF TRPM1 HTS)
Cc1c(C(=O)OC2CCCCC2)[nH]c2c1C(=O)CC(C)(C)C2	none
COc1ccc(C(=O)C(=NN)c2ccccc2)cc1	esBAF inh 45 (no result: MITF TRPM1 HTS)
COc1ccc(OCCSc2nc(N)cc(=O)[nH]2)cc1	none (no result: esBAF inh, Statin myotox sup)
S=C(c1ccc(-c2ccc(Cl)cc2)o1)N1CCCCC1	MITF TRPM1 HTS 82.8 (no result: Wnt act)
CCOc1ccc(NC(=O)NC2CC(=O)N(c3ccc(OC)cc3)C2)cc1 (stereo not given)	Wnt act 41.8
CCS(=O)(=O)c1ccc(C=NNc2nc3ccccc3o2)cc1	MITF TRPM1 HTS 104 (no result: esBAF inh, Statin myotox sup)
Cc1ccsc1C(=O)N/N=C/C=C/c1ccccc1[N+](=O)[O-]	esBAF inh 44.5, Statin myotox sup inconclusive (no result: Wnt act)
CCOc1ccc(CN(C(=O)c2ccccn2)c2ccc(OC)c(Cl)c2)cc1	esBAF inh 46
C=CCn1c(=O)c(C(=O)Nc2cc(C)ccn2)c(O)c2ccccc21	none
O=C(NCC1CC1)[C@H]1[C@H](CO)[C@H]2Cn3c(ccc(-c4ccccc4)c3=O)[C@@H]1N2C(=O)C1CC1	none (no result: Wnt act, GAA850 FXN act, MITF TRPM1 HTS)
COCCn1c(C)cc(C(=O)COC(=O)c2ccc3c(c2)NC(=O)CS3)c1C	none (no result: Wnt act, esBAF inh, Statin myotox sup)
COc1ccccc1-c1ccc(NC2CCCCC2)nn1	MITF TRPM1 HTS 83.2 (no result: Wnt act, esBAF inh, Statin myotox sup)
c1ccc(COc2ccc(-c3csnn3)cc2)cc1	esBAF inh 47, MITF TRPM1 HTS 94 (no result: Wnt act)
COc1cccc2c1nc(C)c1cc(C)oc12	none (no result: Wnt act)
COc1cccc(-c2ccc3c(c2)[C@@H]2[C@@H](CCN2S(=O)(=O)c2cccc(OC)c2)[C@H](CO)N3)c1	none (no result: Wnt act, GAA850 FXN act, MITF TRPM1 HTS)
Cc1ccc(S(=O)(=O)Nc2cccc3c2O[C@H](CN(C)C(=O)Nc2ccc4c(c2)OCO4)[C@@H](C)CN([C@H](C)CO)C3=O)cc1	esBAF inh 49 (no result: Wnt act, GAA850 FXN act, MITF TRPM1 HTS)
Cc1ccc(S(=O)(=O)Nc2cccc3c2O[C@@H](CN(C)C(=O)Nc2ccc4c(c2)OCO4)[C@@H](C)CN([C@@H](C)CO)C3=O)cc1	esBAF inh 73 (no result: Wnt act, GAA850 FXN act, MITF TRPM1 HTS)
CO[C@H]1CN(C)C(=O)c2cc(NS(=O)(=O)c3cccc(F)c3)ccc2OC[C@@H](C)NC[C@H]1C	none (no result: Wnt act, GAA850 FXN act, MITF TRPM1 HTS)

Assay outcomes as filed in PubChem BioAssay.
